Consider 35 compounds from ChEMBL document CHEMBL3433997, “St. Jude Leishmania screening dataset” (2016).

In general, inhibition refers to the change of the read-out against control, counted positive when it falls.

Assay type in all cases: functional
Test [1] has as its target Solute carrier family 2, facilitated glucose transporter member 1 (Homo sapiens) (UniProt P11166). Briefly: ST_JUDE_LEISH: Cytotoxicity at 2uM final concentration against transgenic Leishmania Mexicana promastigotes LmGLUT1 that are glucose transport deficient and complemented with the human glucose transporter GLUT1. Activity is measured by DNA content using SYBR green in vitro.

For test [2], the target named is Hexose transporter 1 (Plasmodium falciparum) (UniProt O97467). Briefly: ST_JUDE_LEISH: Cytotoxicity at 2uM final concentration against transgenic Leishmania Mexicana promastigotes LmPfHT that are glucose transport deficient and complemented with the Plasmodium falciparum hexose transporter. Activity is measured by DNA content using SYBR green in vitro.
Test [3] has as its target Glucose transporter (Leishmania mexicana) (UniProt O61059). Briefly: ST_JUDE_LEISH: Cytotoxicity at 2uM final concentration against transgenic Leishmania Mexicana promastigotes LmGT2 that are glucose transport deficient and complemented with the L. Mexicana glucose transporter 2. Activity is measured by DNA content using SYBR green in vitro.

Solute carrier family 2, facilitated glucose transporter member 1 (Homo sapiens), sequence (P11166 whole entry): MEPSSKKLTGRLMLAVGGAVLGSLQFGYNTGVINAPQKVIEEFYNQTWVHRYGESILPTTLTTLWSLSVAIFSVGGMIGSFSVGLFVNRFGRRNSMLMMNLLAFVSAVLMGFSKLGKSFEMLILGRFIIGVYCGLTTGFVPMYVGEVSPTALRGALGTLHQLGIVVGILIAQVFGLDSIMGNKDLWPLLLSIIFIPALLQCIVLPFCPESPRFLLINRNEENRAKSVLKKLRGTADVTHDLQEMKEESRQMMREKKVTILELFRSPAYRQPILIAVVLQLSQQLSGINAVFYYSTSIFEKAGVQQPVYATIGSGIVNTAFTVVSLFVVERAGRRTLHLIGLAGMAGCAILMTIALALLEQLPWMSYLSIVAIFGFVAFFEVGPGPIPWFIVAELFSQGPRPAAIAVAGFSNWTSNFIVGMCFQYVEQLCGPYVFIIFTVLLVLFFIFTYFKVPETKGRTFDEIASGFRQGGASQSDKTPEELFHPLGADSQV

With `CCOc1ccc2c(=NN=Cc3cccc(F)c3)cc(C)[nH]c2c1`, the inhibition turned out to be 6% in test [1], 1.08% in test [2] and 2.7% in test [3].

As to `O=C(c1cccc(-c2ccc(-c3nc4cc(C(F)(F)F)ccc4[nH]3)cc2)c1)N1CCCCC1CN1CCC(O)C1` (stereo not given), the inhibition is 0.99% in test [1], 1.44% in test [2] and 2.26% in test [3].

In the case of `O=C1OC2(CN1CC1CCN(Cc3ccc(O)c(Cl)c3)CC1)c1ccccc1-c1ccccc12`, the inhibition is 8.04% in test [1], 6.3% in test [2] and 3.94% in test [3].

As for `CC(NC(=O)c1cc(-c2ccccc2)nc2c1cnn2C(C)C)C1CC1` (stereo not given), the inhibition amounted to 1.45% in test [1], 0.66% in test [2] and 0.29% in test [3].

`Cn1nccc1C(=O)NCCNCc1cccc(-c2csc(-c3nc4ccccc4[nH]3)c2)c1`: the inhibition was 9.15% in test [1], 8.22% in test [2] and 7.22% in test [3].

As to `CC(C)Nc1cc(C(=O)N[C@@H](Cc2ccccc2)[C@H](O)CNC2CCCCC2)cc(N2CCCCS2(=O)=O)c1`, the inhibition in test [1] turned out to be 0.23%; in test [2], 3.37%; in test [3], 7.2%.

`COc1ccc(NC(=O)NC2CCN(CCCOc3cc(C)nc4ccccc34)CC2)cc1OC`: the inhibition was 0.88% in test [1], 1.97% in test [2] and -3.5% in test [3].

For the compound `Cc1ccc(Nc2ccnc3ccc(C(F)(F)F)cc23)cc1O`, the inhibition came to 4.92% in test [1], 3.33% in test [2] and 2.31% in test [3].

Regarding `N=C1NC(c2ccccc2)(c2ccccc2)C(=O)N1C1CCCCC1`, the inhibition came out at 3.46% in test [1], 3.28% in test [2] and 1.18% in test [3].

On to `CN1CCN(c2cc(-c3cccnc3)nc(-c3ccncc3)n2)CC1`, for which the inhibition in test [1] came to 5.56%; in test [2] it was 5.65%; in test [3], 3.57%.

On to `CN(C)CCOc1cc(NC(=O)c2ccc(-c3ccc(Cl)cc3Cl)cc2)ccc1-c1ccccc1`, for which the results for the inhibition in test [1], in test [2] and in test [3] were 0.11%, 0.95% and -0.43%, respectively.

`CCNc1cc(C(=O)N[C@@H](Cc2ccccc2)[C@H](O)CNCCc2ccccc2)cc(N2CCCCS2(=O)=O)c1`: the inhibition is -0.52% in test [1], -0.67% in test [2] and -3.28% in test [3].

As for `CO/C(=C\C=C\c1cc2cc(Cl)c(Cl)cc2[nH]1)C(=O)NCCCN1CCN(c2cccc(CCO)c2)CC1`, the values for the inhibition in test [1], in test [2] and in test [3] were -0.14%, 1.35% and -0.1%, respectively.

Turning to `Cc1ccc(C(=O)Nc2ccc(Cl)c(N3CCN(CCc4ccccc4)CC3)c2)cc1`, the results for the inhibition in test [1], in test [2] and in test [3] were 4.14%, 8.02% and 6.51%, respectively.

Regarding `CN(C)C(=S)N/N=C1/C(=O)Nc2ccccc21`, the results for the inhibition in test [1], in test [2] and in test [3] were 3.54%, 1.92% and 1.43%, respectively.

As to `Cc1[nH]c(C)c(-c2ccc(Br)cc2)c(=O)c1Cl`, the inhibition is 4.57% in test [1], 3.47% in test [2] and 3.22% in test [3].

As to `CC(C)CNCc1cccc(-c2ccc(CN(CCCN3CCN(C)CC3)C(=O)/C=C/c3ccccc3)cc2)c1`, the inhibition in test [1] came out at 2.92%; in test [2] it was 3.29%; in test [3], 3.9%.

As for `CC[C@H](C)CNC(=O)c1ccnc(-c2ccc(CNCCCc3ccccc3)cc2)c1`, the values for the inhibition in test [1], in test [2] and in test [3] were 1.95%, 1.1% and -0.91%, respectively.

As to `Cc1c(C2CCN(CCCCNC(=O)c3ccc(-c4ccc(C#N)cc4)cc3)CC2)c2ccccc2n1CCO`, the figures for the inhibition in test [1], in test [2] and in test [3] were 3.84%, 0.33% and 3.72%, respectively.

Take `FC(F)(F)c1ccc(CSc2ccc3nnc(-c4ccccn4)n3n2)cc1`: the inhibition came out at 9.17% in test [1], 9.71% in test [2] and 7.64% in test [3].

Consider `Cc1cc(NCCC(=O)Nc2ccccc2)nc(NCCc2ccc(F)cc2)n1`, for which the inhibition came to 3.19% in test [1], 3.34% in test [2] and 1.6% in test [3].

As to `Cc1cc(NC(c2ccc(Cl)cc2)c2ccc3cccnc3c2O)no1` (stereo not given), the inhibition in test [1] was 16.6%; in test [2], 22.8%; in test [3] it was 6.2%.

Take `O=C(NC1CCN(CCN2CCC(c3c[nH]c4ccccc34)CC2)CC1)c1ccc(-c2ccc(C(F)(F)F)cc2)cc1`: the values for the inhibition in test [1], in test [2] and in test [3] were 59%, 19.8% and 30.2%, respectively.

Turning to `Cc1nn(-c2ccccc2)c2sc(C(=O)N(CCCN(C)C)c3nc(-c4ccccc4)cs3)cc12`, the inhibition in test [1] is 1.15%; in test [2] it was 3.31%; in test [3], 0.07%.

For the compound `CCOCCCn1c(=N)c(C(=O)NCc2ccc(F)cc2)cc2c(=O)n3cccc(C)c3nc21`, the results for the inhibition in test [1], in test [2] and in test [3] were 4.22%, 10.1% and -1.34%, respectively.

For the compound `O=c1cc(NCCCNCc2cc3c(Cl)cc(Cl)cc3[nH]2)[nH]c2ccccc12`, the inhibition in test [1] is -0.67%; in test [2], -0.16%; in test [3], -0.14%.

Regarding `Nc1nc(N)c2c(ccc3c2ccn3Cc2cccc3ccccc23)n1`, the values for the inhibition in test [1], in test [2] and in test [3] were 97.3%, 96% and 88.4%, respectively.

For `Cc1cc(F)ccc1-c1nc(NCCCNCCc2ccccc2)nc2c1ccc(=O)n2-c1c(F)cccc1F`, the inhibition in test [1] was 0.55%; in test [2], 5.5%; in test [3], 0.76%.

Take `CCCS(=O)(=O)c1nc(S(=O)(=O)c2ccc(Cl)cc2)c(N2CCCCC2)s1`: the inhibition in test [1] was 0.14%; in test [2], 0.19%; in test [3] it was -1.01%.

For `Cc1cc(N2CCCC2)nc(Nc2ccc(NC(=O)C(C)Oc3ccccc3)cc2)n1` (stereo not given), the inhibition in test [1] turned out to be 10.6%; in test [2], 15.9%; in test [3], 7.47%.

Consider `O=C(Nc1ccc(OC(F)(F)F)cc1)NC1CCN(c2ccnc3ccccc23)CC1`, for which the inhibition in test [1] was 6.11%; in test [2], 5.45%; in test [3], -1.28%.

With `O=C(O)C[C@H](NC(=O)CCCNC(=O)c1cccc(-c2ccc(Cl)c(Cl)c2)c1)C(=O)O`, the inhibition in test [1] was -1.37%; in test [2], 0.62%; in test [3] it was 1.4%.

Take `Cc1ccc(-c2noc(=O)n2CC(=O)Nc2ccccc2-c2ccccc2)cc1`: the inhibition was 0.59% in test [1], 0.52% in test [2] and -0.17% in test [3].

Consider `Cc1cc(O)c(-c2cc(C(=O)Nc3cccnc3)[nH]n2)cc1C`, for which the inhibition was 7.05% in test [1], 4.46% in test [2] and 4.37% in test [3].

As for `Nc1cccc(CNCc2cccc(-c3ccc(-c4nc5ccccc5[nH]4)cc3)c2)c1`, the inhibition in test [1] was -1.29%; in test [2] it was -0.89%; in test [3] it was -0.37%.
